Measured values published in PubChem BioAssay.
Results filed as inconclusive are left out. The source made the active and inactive calls.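 How the source made its calls, unless noted: active means viability at or under a set limit in both replicates, limit being median viability minus 3 SD (cut at about 48% in these data, passing the limit was not always enough); inconclusive means at or under the limit in just one replicate; inactive means at or above the limit in both replicates.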

What was measured:
[1] = Her2 expression decrease, cell viability multiplex – SKBR3 breast tumor cells, AlphaScreen, ATP viability, primary screen (AID 461;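 active means Her2 level under about 52% in both replicate screens, with viability over 70% of control, limit read from the data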;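 on Her2 level: lower value means less Her2 protein in the cells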;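 on viability: percent of carrier control wells set as 100% viability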); conditions: SKBR3 Her2 protein level, 18-24 h, measured here: SKBR3 viability, ATP luminescence, at 10 µM
[2] = biological target: Receptor tyrosine-protein kinase erbB-2 (Homo sapiens) (UniProt P04626); assay: as above; conditions: 18-24 h, at 10 µM, stronger effect = lower value
Chain of Receptor tyrosine-protein kinase erbB-2 (Homo sapiens) (P04626 whole entry, looked up): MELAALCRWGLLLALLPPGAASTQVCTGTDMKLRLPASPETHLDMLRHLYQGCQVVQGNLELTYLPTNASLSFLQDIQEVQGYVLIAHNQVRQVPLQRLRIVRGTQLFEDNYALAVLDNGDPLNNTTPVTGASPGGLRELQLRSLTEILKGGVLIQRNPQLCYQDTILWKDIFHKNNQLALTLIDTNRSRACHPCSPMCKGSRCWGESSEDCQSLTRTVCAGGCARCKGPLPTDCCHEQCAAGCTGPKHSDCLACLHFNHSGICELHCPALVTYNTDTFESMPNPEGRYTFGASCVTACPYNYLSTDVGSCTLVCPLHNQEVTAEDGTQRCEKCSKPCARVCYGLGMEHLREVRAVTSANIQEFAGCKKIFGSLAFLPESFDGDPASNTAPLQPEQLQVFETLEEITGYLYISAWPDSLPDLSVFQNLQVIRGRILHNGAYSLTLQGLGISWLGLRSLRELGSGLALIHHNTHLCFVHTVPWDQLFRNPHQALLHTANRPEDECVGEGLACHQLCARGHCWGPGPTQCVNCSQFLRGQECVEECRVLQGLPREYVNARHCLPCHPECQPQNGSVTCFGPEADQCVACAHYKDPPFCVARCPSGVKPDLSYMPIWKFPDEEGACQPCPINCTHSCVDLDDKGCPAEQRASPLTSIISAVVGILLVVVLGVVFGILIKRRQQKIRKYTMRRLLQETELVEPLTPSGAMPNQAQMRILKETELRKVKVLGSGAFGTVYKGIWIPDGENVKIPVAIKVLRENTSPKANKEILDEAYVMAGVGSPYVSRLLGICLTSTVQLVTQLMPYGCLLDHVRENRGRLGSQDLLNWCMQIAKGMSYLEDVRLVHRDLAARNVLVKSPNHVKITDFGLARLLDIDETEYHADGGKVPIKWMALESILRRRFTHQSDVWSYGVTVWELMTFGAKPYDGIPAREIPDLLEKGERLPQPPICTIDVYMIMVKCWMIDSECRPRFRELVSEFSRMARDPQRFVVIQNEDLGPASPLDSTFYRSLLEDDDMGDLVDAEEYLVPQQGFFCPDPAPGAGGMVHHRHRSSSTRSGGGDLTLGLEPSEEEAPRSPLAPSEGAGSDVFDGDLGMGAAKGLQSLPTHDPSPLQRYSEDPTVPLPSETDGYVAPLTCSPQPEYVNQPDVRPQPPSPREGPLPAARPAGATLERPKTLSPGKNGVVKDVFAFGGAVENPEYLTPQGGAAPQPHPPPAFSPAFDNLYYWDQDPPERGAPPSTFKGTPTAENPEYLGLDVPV

[3] = reduced viability of SK-BR-3 breast cancer cells – cell-based, 24 h, human, pilot screen (AID 572;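 active means viability at or below 10% of carrier control in both of two separate runs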;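 further: compound exposure lasted between 18 and 24 h rather than exactly 24 h; 100% = carrier-treated control wells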); conditions: SK-BR-3 viability, CellTiter-Glo luminescence, at 10 µM, stronger effect = lower value
[4] = HUVEC growth inhibition – cell-based, human, primary screen (AID 575;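 active means viability at or below 30% in both replicate assays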;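 further: 100% = median of untreated cell wells with 0.1% DMSO on each plate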); conditions: HUVEC proliferation, CellTiter-Glo luminescence, 72 h; at 10 µM; stronger effect = lower value
[5] = H69AR cell proliferation blockers – human, duplicate replicates, primary screen (AID 580); conditions: H69AR lung tumor cells viability, ATP luminescence, 72 h; at 10 µM; stronger effect = lower value;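 further: 100% = mean luminescence of untreated wells and 0% = no signal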
[6] = MRP1 drug-resistance reversers in H69AR cells – cell-based, doxorubicin co-treatment, pilot screen (AID 601;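 active means viability loss from added drug above about 55%, and viability with drug at most 40%, in both replicates, limit read from the data, passing the limit was not always enough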); conditions: CellTiter-Glo, 72 h, at 10 µM; for differential viability (reversal): stronger effect = higher value
[7] = yeast transport mutant growth inhibition pilot in 384-well plates, post-Golgi transport modulator project (AID 636; in the data active means inhibition above about 31%); conditions: absorbance 615 nm, about 18 h, stronger effect = higher value
[8] = growth suppression of yeast trafficking mutant, preliminary HTS, modulators of trafficking downstream of Golgi apparatus project, 1536-format plate, OD 615 nm (AID 637; in the data active means inhibition above about 30%); conditions: yeast transport mutant growth, absorbance 615 nm, 18 h; stronger effect = higher value
[9] = S. cerevisiae growth inhibition in permissive medium (OD615), pilot counter-assay for S. cerevisiae lifespan shortening project, permissive growth control (AID 705;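 active means growth inhibition above 25% in both replicates, a cutoff set 3 SD above the mean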); conditions: OD615, 24 h, at 10 µM, stronger effect = higher value
[10] = S. cerevisiae growth inhibition in restrictive medium, OD615, pilot screen, restrictive growth control, yeast lifespan reduction project (AID 706;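 active means growth inhibition above a set limit, 3 SD over mean compound inhibition, in both replicates, cut at about 43% in these data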;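 further: modified DeaD lifespan yeast strain shifted to restrictive glucose medium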); conditions: OD615, 48 h, at 10 µM, stronger effect = higher value
[11] = doxorubicin toxicity protection in MRP-1 cells – H69AR cells, CellTiter-Glo, duplicate, MRP-1 activator project, pilot screen (AID 807;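 active means viability increase at or above a cutoff of the median across tested compounds plus 3 SD, cut at about 8.5% in these data, passing the limit was not always enough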;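 further: compound pretreatment 18-22 h then 72 h combined with doxorubicin; 0% = doxorubicin alone and 100% = vehicle without doxorubicin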); conditions: H69AR viability with doxorubicin, CellTiter-Glo luminescence; at 10 µM; stronger effect = higher value
[12] = viability of HCT116 without oncogenic beta-catenin – human colon tumor cells, pilot screen (AID 823;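 active means cell viability at or below a set limit in both duplicate runs, the limit being the all-compound median minus 4 SD, cut at about 23% in these data, passing the limit was not always enough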;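 further: 0% = wells killed by 20 µM Hyamine and 100% = untreated DMSO cell wells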); conditions: HCT116 beta-catenin knockout viability, CellTiter-Glo, 60 h; at 10 µM; stronger effect = lower value
[13] = viability of PTEN-null HCT116 cells – cell-based, HCT116 clonal line, CellTiter-Glo, pilot screen (AID 824;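 active means viability at or below 27.92% in each of two runs, the all-compound median minus 4 SD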;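 further: 0% = 20 µM Hyamine control and 100% = vehicle cell control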); conditions: HCT116 PTEN-deleted viability, 60 h, at 10 µM, stronger effect = lower value
[14] = RAM pathway blockade in budding yeast – dse1pr::URA3 reporter, 5-FOA selection, pilot screen (AID 869;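 active means inhibition over a set limit, the all-compound mean plus 3 SD, in both replicate runs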;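 further: 0% = DMSO wells with no growth and 100% = 10 µM 1-NA-PP1 with full growth; RAM network block rescues cells from 5-FOA so hits raise OD615 growth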); conditions: S. cerevisiae dse1pr::URA3 5-FOA growth, OD615, 2 d; at 10 µM; stronger effect = higher value; strain carries analog-sensitive mutant Cbk1 kinase
[15] = RAM signaling pathway blockade in yeast – S. cerevisiae, Pdr1DBD-CYC8 efflux-inhibited sensitized strain, primary screen (AID 1298;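 active means RAM network inhibition above 8.4% in each of two replicates, 3 SD over the compound average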;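 further: 0% = DMSO untreated cells without growth and 100% = 10 µM 1-NA-PP1 full growth; higher means more yeast growth rescued from 5-FOA killing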); conditions: S. cerevisiae cbk1-as DSE1-URA3 strain, 5-FOA growth OD615, 2 d; at 50 µM; stronger effect = higher value
[16] = H69AR cells + 2 uM doxorubicin, measured here: viability with 2 uM doxorubicin, stronger effect = lower value
[17] = H69AR cells, compound alone cytotoxicity

CCCCc1cc(=O)oc2cc(OCC(=O)N(CC)CC)c(Cl)cc12
viability [1]: 98%
Her2 level [2]: 112% (inactive)
viability [3]: 98% (inactive)
viability [4]: 77.9% (inactive)
viability [5]: 79% (inactive)
differential viability (reversal) ([6]; H69AR cells + 2 uM doxorubicin): -17.3% (inactive)
viability [6, 16]: 96.3%
viability [6, 17]: 79%
inhibition [7]: -4% (inactive)
inhibition [8]: -1.17% (inactive)
growth inhibition [9]: -1.69% (inactive)
growth inhibition [10]: 2.79% (inactive)
viability increase [11]: -1.39% (inactive)
viability [12]: 93.5% (inactive)
viability [13]: 89.6% (inactive)
inhibition [14]: -0.34% (inactive)
RAM network inhibition [15]: 5.28% (inactive)

COc1cccc(C2CC(c3ccc(F)cc3)Nc3nc(N)nn32)c1 (stereo not given)
viability [1]: 100%
Her2 level [2]: 106% (inactive)
viability [3]: 100% (inactive)
viability [4]: 99.9% (inactive)
viability [5]: 103% (inactive)
differential viability (reversal) ([6]; H69AR cells + 2 uM doxorubicin): 3.04% (inactive)
viability [6, 16]: 99.9%
viability [6, 17]: 103%
inhibition [7]: -2.67% (inactive)
inhibition [8]: 14.9% (inactive)
growth inhibition [9]: -3.78% (inactive)
growth inhibition [10]: 4.35% (inactive)
viability increase [11]: -0.39% (inactive)
viability [12]: 102% (inactive)
viability [13]: 95.5% (inactive)
inhibition [14]: 0.725% (inactive)
RAM network inhibition [15]: 5.03% (inactive)

CC(C)OC(=O)c1ccc(OC(=O)c2cccnc2)cc1
viability [1]: 91.5%
Her2 level [2]: 100% (inactive)
viability [3]: 91.5% (inactive)
viability [4]: 102% (inactive)
viability [5]: 106% (inactive)
differential viability (reversal) ([6]; H69AR cells + 2 uM doxorubicin): 11.3% (inactive)
viability [6, 16]: 94.6%
viability [6, 17]: 106%
inhibition [7]: 3.65% (inactive)
inhibition [8]: -3.44% (inactive)
growth inhibition [9]: 2.51% (inactive)
growth inhibition [10]: 12.6% (inactive)
viability increase [11]: -2.98% (inactive)
viability [12]: 92.9% (inactive)
viability [13]: 91.3% (inactive)
inhibition [14]: 2.02% (inactive)
RAM network inhibition [15]: 2.34% (inactive)

COc1cccc(-c2nc(CS(=O)(=O)CC(=O)N3CCc4ccccc4C3)c(C)o2)c1
viability [1]: 93.5%
Her2 level [2]: 86.5% (inactive)
viability [3]: 93.5% (inactive)
viability [4]: 93.3% (inactive)
viability [5]: 89.1% (inactive)
differential viability (reversal) ([6]; H69AR cells + 2 uM doxorubicin): 6% (inactive)
viability [6, 16]: 83.1%
viability [6, 17]: 89.1%
inhibition [7]: -0.67% (inactive)
inhibition [8]: 0.98% (inactive)
growth inhibition [9]: 2.52% (inactive)
growth inhibition [10]: 8.9% (inactive)
viability increase [11]: -2.85% (inactive)
viability [12]: 75.5% (inactive)
viability [13]: 73.7% (inactive)
inhibition [14]: 1.68% (inactive)
RAM network inhibition [15]: 6.29% (inactive)

CC(C)CCNC(=O)Cn1c(NCCC(C)C)nc2c1c(=O)n(C)c(=O)n2C
viability [1]: 121%
Her2 level [2]: 118% (inactive)
viability [3]: 121% (inactive)
viability [4]: 102% (inactive)
viability [5]: 93.7% (inactive)
differential viability (reversal) ([6]; H69AR cells + 2 uM doxorubicin): -0.345% (inactive)
viability [6, 16]: 94%
viability [6, 17]: 93.7%
inhibition [7]: 1.73% (inactive)
inhibition [8]: -2.5% (inactive)
growth inhibition [9]: -4.12% (inactive)
growth inhibition [10]: -0.68% (inactive)
viability increase [11]: -1.31% (inactive)
viability [12]: 98.2% (inactive)
viability [13]: 92.8% (inactive)
inhibition [14]: 0.94% (inactive)
RAM network inhibition [15]: -0.63% (inactive)

O=C(NCCCN1CCOCC1)c1ccc(CS(=O)(=O)c2c(Cl)cccc2Cl)o1
viability [1]: 90.5%
Her2 level [2]: 102% (inactive)
viability [3]: 90.5% (inactive)
viability [4]: 88.8% (inactive)
viability [5]: 92.3% (inactive)
differential viability (reversal) ([6]; H69AR cells + 2 uM doxorubicin): -2.01% (inactive)
viability [6, 16]: 94.3%
viability [6, 17]: 92.3%
inhibition [7]: -0.67% (inactive)
inhibition [8]: -0.5% (inactive)
growth inhibition [9]: -11.8% (inactive)
growth inhibition [10]: -17.8% (inactive)
viability increase [11]: -1.26% (inactive)
viability [12]: 101% (inactive)
viability [13]: 92.3% (inactive)
inhibition [14]: 1.61% (inactive)
RAM network inhibition [15]: 5% (inactive)

Cc1cc2cc(CCNC(=O)CC(C)C)c(=O)[nH]c2cc1C
viability [1]: 102%
Her2 level [2]: 128% (inactive)
viability [3]: 102% (inactive)
viability [4]: 93.3% (inactive)
viability [5]: 90.2% (inactive)
differential viability (reversal) ([6]; H69AR cells + 2 uM doxorubicin): 0.865% (inactive)
viability [6, 16]: 89.4%
viability [6, 17]: 90.2%
inhibition [7]: -3.73% (inactive)
inhibition [8]: 5% (inactive)
growth inhibition [9]: -7.38% (inactive)
growth inhibition [10]: -5.57% (inactive)
viability increase [11]: -0.47% (inactive)
viability [12]: 104% (inactive)
viability [13]: 97.7% (inactive)
inhibition [14]: 0.365% (inactive)
RAM network inhibition [15]: 0.73% (inactive)

CCN(CC)CCN1C(=O)c2oc3ccc(F)cc3c(=O)c2C1c1ccncc1 (stereo not given)
viability [1]: 89.5%
Her2 level [2]: 96.5% (inactive)
viability [3]: 89.5% (inactive)
viability [4]: 95.6% (inactive)
viability [5]: 87.5% (inactive)
differential viability (reversal) ([6]; H69AR cells + 2 uM doxorubicin): 4.02% (inactive)
viability [6, 16]: 83.5%
viability [6, 17]: 87.5%
inhibition [7]: -3.2% (inactive)
inhibition [8]: -8.67% (inactive)
growth inhibition [9]: -0.15% (inactive)
growth inhibition [10]: -0.92% (inactive)
viability increase [11]: 0.69% (inactive)
viability [12]: 96.4% (inactive)
viability [13]: 95.9% (inactive)
inhibition [14]: 0.78% (inactive)
RAM network inhibition [15]: 2.14% (inactive)

Cn1c(C(=O)NCCCN2CCCCCC2)cc2c(=O)n(C)c3ccccc3c21
viability [1]: 80%
Her2 level [2]: 92.5% (inactive)
viability [3]: 80% (inactive)
viability [4]: 91.2% (inactive)
viability [5]: 87.2% (inactive)
differential viability (reversal) ([6]; H69AR cells + 2 uM doxorubicin): 12% (inactive)
viability [6, 16]: 75.1%
viability [6, 17]: 87.2%
inhibition [7]: 4.36% (inactive)
inhibition [8]: -3% (inactive)
growth inhibition [9]: -1.14% (inactive)
growth inhibition [10]: 6.89% (inactive)
viability increase [11]: -4.55% (inactive)
viability [12]: 76.1% (inactive)
viability [13]: 78.7% (inactive)
inhibition [14]: 1.04% (inactive)
RAM network inhibition [15]: 0% (inactive)

CC1CCN(c2nc3c(c(=O)[nH]c(=O)n3C)n2CCSc2ncccn2)CC1
viability [1]: 96.5%
Her2 level [2]: 97% (inactive)
viability [3]: 96.5% (inactive)
viability [4]: 109% (inactive)
viability [5]: 90.8% (inactive)
differential viability (reversal) ([6]; H69AR cells + 2 uM doxorubicin): 0.415% (inactive)
viability [6, 16]: 90.4%
viability [6, 17]: 90.8%
inhibition [7]: -4.4% (inactive)
inhibition [8]: -5.17% (inactive)
growth inhibition [9]: 1.06% (inactive)
growth inhibition [10]: -2.73% (inactive)
viability increase [11]: -0.46% (inactive)
viability [12]: 102% (inactive)
viability [13]: 102% (inactive)
inhibition [14]: 2.46% (inactive)
RAM network inhibition [15]: 2.81% (inactive)
